Laboratory results reported in PubChem BioAssay (NCI).
This is part of a sample that, as a whole, favours compounds with a hit. Of some 83,000 tested, about 20% had one in any assay.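 Interpretation: 100, growth as untreated; towards 0, rising growth inhibition; 0, no net growth; 0 to -100, cell death. Compounds scoring below 10 were considered active.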 Unmarked numbers belong to inactive results. Activity calls are given as the source filed them.

Legend:
Experiment in all cases: NCI-60 one-dose screen, 48 h (100 = growth as untreated, 0 = no growth, -100 = all killed)
Conditions in all cases: 10 µM unless noted
NCI-H23 lung = tested on: NCI-H23 lung
NCI-H226 lung = tested on: NCI-H226 lung
NCI-H322M lung = tested on: NCI-H322M lung
HOP-62 NSCLC = tested on: HOP-62 NSCLC
NCI-H460 lung = tested on: NCI-H460 lung
HOP-92 NSCLC = tested on: HOP-92 NSCLC
NCI-H522 lung = tested on: NCI-H522 lung
A549/ATCC NSCLC = tested on: A549/ATCC NSCLC
786-0 renal = tested on: 786-0 renal
COLO 205 colon = tested on: COLO 205 colon
DU-145 prostate = tested on: DU-145 prostate
K-562 leukemia = tested on: K-562 leukemia
MALME-3M melanoma = tested on: MALME-3M melanoma
MDA-MB-231 breast = tested on: MDA-MB-231 breast
RXF 393 renal = tested on: RXF 393 renal
SF-268 CNS = tested on: SF-268 CNS
SF-295 CNS = tested on: SF-295 CNS
SF-539 CNS = tested on: SF-539 CNS
UACC-257 melanoma = tested on: UACC-257 melanoma
M14 melanoma = tested on: M14 melanoma

Structure (SMILES) | growth (NCI-H23 lung) | growth (NCI-H226 lung) | growth (NCI-H322M lung) | growth (HOP-62 NSCLC) | growth (NCI-H460 lung) | growth (HOP-92 NSCLC) | growth (NCI-H522 lung) | growth (A549/ATCC NSCLC) | growth (786-0 renal) | growth (COLO 205 colon) | growth (DU-145 prostate) | growth (K-562 leukemia) | growth (MALME-3M melanoma) | growth (MDA-MB-231 breast) | growth (RXF 393 renal) | growth (SF-268 CNS) | growth (SF-295 CNS) | growth (SF-539 CNS) | growth (UACC-257 melanoma) | growth (M14 melanoma)
CCN(CC)CCOc1ccc(/C(=C(\C)Cc2ccc(OC)cc2)c2ccc(OC(=O)NCc3ccccc3)cc2)cc1 | 88.4% | 86.9% | 80.4% | 79.7% | 1.28% (active) | 59% | 69.7% | 48.1% | 56.7% | -56.1% (active) | 78.9% | -51% (active) | 26.1% | 76.3% | 59.7% | 73.7% | 59.4% | 65.6% | 38.2% | -61.5% (active)
O=C(/C=C/c1ccccc1)c1cccc2ccccc12 | 26.2% | 41.2% | 57.5% | 37.7% | 10.6% | 47.3% | 17.2% | 39% | 83.5% | 97.7% | 15.6% | 10.6% | 68.8% | 55.1% | 12.4% | 42.1% | 34.8% | 51.2% | 40.2% | 86.7%
C=C1C(=O)O[C@@H]2C3C(=C(C)CC[C@@H]12)CC1O[C@]13C (stereo not given in full) | 82.9% [6.75 µM] | 88.2% [6.75 µM] | 95.8% [6.75 µM] | 94.1% [6.75 µM] | 101% [6.75 µM] | 102% [6.75 µM] | -52.3% [6.75 µM] (active) | 90.1% [6.75 µM] | 83.1% [6.75 µM] | 87% [6.75 µM] | 52.9% [6.75 µM] | 49.6% [6.75 µM] | 77.6% [6.75 µM] | 93.5% [6.75 µM] | 91.6% [6.75 µM] | 91.2% [6.75 µM] | 102% [6.75 µM] | 82.3% [6.75 µM] | 70.4% [6.75 µM] | 65.5% [6.75 µM]
CCOC(=O)c1cnn(CC(C)O)c1NC(=O)NCc1ccccc1C(F)(F)F (stereo not given) | 98.8% | 104% | 97.5% | 102% | 109% | 84.5% | 60.8% | 82.1% | 93.8% | 112% | 105% | 86.3% | 101% | 105% | 111% | 101% | 92.6% | 98.3% | 89.7% | 88.6%
CNC(=O)Nc1ccc(-c2ccc3ncnc(Nc4cccc(Cl)c4)c3c2)cc1 | 62.9% | 68.4% | 7.46% (active) | 71.4% | 77.4% | 37.8% | -1.3% (active) | 41.8% | 71.4% | 66.3% | 44.8% | 60.3% | 53.5% | 65.7% | 50.4% | 52.2% | 59.9% | 74.3% | 65.7% | 63.2%
O=C1C=C(SCCO)C(=O)c2ccccc21 | -39% (active) | 95.6% | 69.6% | -46.9% (active) | 9.52% (active) | 94.3% | 21.6% | 68.1% | 70.3% | 76.3% | -96.7% (active) | -38.4% (active) | -68.1% (active) | 40.2% | 42.4% | 27.2% | -77.4% (active) | -77.1% (active) | 66.7% | -86.5% (active)
O=C1CCCCN1c1ccc(C2=NCCCN2)cc1 | 99.2% | 101% | 92.3% | 101% | 94.9% | 117% | 79.1% | 97% | 95% | 104% | 103% | 80.6% | 77.4% | 88.6% | 90.4% | 92% | 85.1% | 64.7% | 111% | 104%
